Structures are written as SMILES. Inconclusive results are not listed. Entries that show only a call come without a potency. Activity calls are given as the source filed them. Calls follow the shape of the dose curve; as a rule, active = well fitted inhibition curve with a large enough effect; inconclusive = small, poorly fitted or top-dose-only effect; inactive = no such curve, though single readings can be large or run the other way.

This assay deals with Zika virus NS2B-NS3 protease (unlinked complex). Put plainly: Primary screen GU Rhodamine qHTS for Zika virus inhibitors: Unlinked NS2B-NS3 protease assay (AID 1347159). Also: nearly all actives have a fitted effect of over 60% in size. The settings on record: Recombinant ZIKV NS2B-NS3 protease, Rhodamine110 substrate fluorescence; series mostly up to 107 µM. The source says: Avindra Nath, Ph.D., National Institute of Neurological Disorders and Stroke (NINDS), Bethesda, MD
Radhakrishnan Padmanabhan, Ph.D., Georgetown University (GU), Washington D.C.
Zika Virus causes congenital defects, including microcephaly and is associated with Guillain-Barre syndrome, eningoencephalitis and myelitis in infected adult. […] Using a target-based approach, we hope to establish a screening paradigm to uncover novel, cell-active NS2B-NS3 protease (Zika Virus) specific inhibitors from NCATS' collection of small molecules using qHTS.
Four assay panel was created to identify potential Zika Virus inhibitors. Namely, (1) GU unlinked NS2B-NS3 AMC tagged protease qHTS, (2) GU unlinked NS2B-NS3 Rhodamine tagged protease qHTS, (3) NINDS linked NS2B-NS3 AMC tagged protease qHTS, (4) NINDS linked NS2B-NS3 Rhodamine tagged protease qHTS. Active compounds were re-acquired and re-screened to confirm inhibition. Inhibitors were further screened against various confirmatory and counterscreens in dose response format.
Early Translation Branch (ETB)
National Center for Advancing Translational Sciences (NCATS), Rockville, MD
National Institute of Health (NIH), Bethesda, Maryland
Padmanabhan lab provided the NS2B hydrophilic domain and NS3 protease domain in a noncovalent complex used for the unlinked assay. Control compound aprotinin is obtained from Thermo Scientific (#78432; Waltham, Massachusetts). Rhodamine110 substrate ([N-Cbz]-Nle-Lys-Arg-Arg-Rhod110-Arg-Arg-Lys-Nle-[N-Cbz]) was purchased from either Genscript or Bachem.
1536-well Protease (Rhodamine110 Substrate) Assay:
Briefly, 3 microL of enzyme (25 nM final concentration), in assay buffer (10 mM Tris-HCl pH 8.0 with 0.01% Tween 20) were dispensed into a 1,536-well solid-bottom black plate (Greiner Bio One, Monroe, NC). Twenty-three nL of compounds (final concentration range 7.28 nM to 114 microM) or control Aprotinin (final concentration range 3.47 nM to 114 microM) were transferred via Wako Pin-tool (Wako Automation, Richmond, VA). Samples were incubated (room temperature, protected from light) for 15 minutes followed by a 1 microL Rhodamine110 substrate addition (1.5 microM final concentration). Plates were then immediately read on a ViewLux High-throughput CCD imager (PerkinElmer, Waltham, MA) equipped with FITC fluorescence optics (480(20) nm excitation, 540(25) nm emission), then incubated (room temperature, protected from light) for 15 minutes (~15% conversion). The change in fluorescence intensity over the 15-minute reaction period was normalized against no-inhibitor and no-enzyme controls and the resulting percent inhibition data were fitted to a 4-parameter Hill equation. Aprotinin was used as intraplate control.
On the technique in general: In qHTS, concentration-response curves come from the screen itself.
On to `O=C(CC1NCCC[C@H]1O)Cn1cnc2cc(Br)c(Cl)cc2c1=O` (stereo not given in full), for which the Potency entry was “inactive”. Under `COc1ccc2c(c1)CN(C(=O)CCN1CCC(Cc3ccccc3)CC1)CCS2` stands “inactive”. Under `C=C1[C@@H](C)[C@H]2[C@H](Cc3c[nH]c4ccccc34)NC(=O)[C@]23C(=O)/C=C/C(=O)[C@H](O)/C(C)=C\[C@@H](C)C/C=C/[C@H]3[C@@H]1O` stands “inactive”; under `Cc1cc(N=Nc2ccc(S(=O)(=O)Nc3ccccn3)cc2)c(N)cc1O`, “inactive”. Under `C=CC(=O)Nc1cccc(Nc2nc(Nc3ccc(Oc4ccnc(C(=O)NC)c4)cc3)ncc2F)c1` stands “inactive”. `CC(=O)Nc1nc2c(Oc3cc(-c4ccc(C(F)(F)F)cc4)ncn3)cccc2s1`: the Potency entry is “inactive”. As for `CC[C@H]1OC(=O)[C@H](C)[C@@H](O[C@H]2C[C@@](C)(OC)[C@@H](O)[C@H](C)O2)[C@H](C)[C@@H](O[C@@H]2O[C@H](C)C[C@H](N(C)C)[C@H]2O)[C@](C)(O)C[C@@H](C)/C(=N/OCOCCOC)[C@H](C)[C@@H](O)[C@]1(C)O`, the entry is “inactive”. For `CC(CCC1(O)OC2CC3C4CC=C5CC(O[C@@H]6O[C@H](CO)[C@@H](O[C@@H]7O[C@H](CO)[C@@H](O)[C@H](O)[C@H]7O)[C@H](O)[C@H]6O[C@@H]6O[C@@H](C)[C@H](O)[C@@H](O)[C@H]6O)CCC5(C)C4CCC3(C)C2C1C)CO[C@@H]1O[C@H](CO)[C@@H](O)[C@H](O)[C@H]1O` (stereo not given in full), the Potency entry is “inactive”. Under `C=C1C(=O)O[C@@H]2C[C@@H](C)[C@]34C[C@]5(C(=O)O[C@H]6CC(C)=C([C@H](C)CCCO)[C@H](OC(=O)C(C)CC)[C@H]65)[C@@H](C(C)=C3C[C@@H]12)[C@H]4OC(C)=O` (stereo not given in full) stands “inactive”; under `COc1cc2ncnc(Nc3ccc(Oc4ccccc4)cc3)c2cc1OC`, “inactive”; under `COc1ccc(C(=O)N(CCC(C)C)Cc2nc(C)c(C)n2Cc2ccccc2C)c(OC)c1`, “inactive”. Take `O=S(=O)(c1cccc2ccccc12)n1ccc2ccc(N3CCN4CCCC4C3)cc21` (stereo not given): the Potency entry is “inactive”.

In the case of `COC(=O)/C=C/C(=O)N(O)CCCCNCc1ccc(COC(=O)Nc2cccc3ccccc23)cc1`, the Potency result is “inactive”. Under `O=C(c1ccc(F)c(F)c1Nc1ccc(I)cc1F)N1CC(O)(C2CCCCN2)C1` (stereo not given) stands “inactive”; under `COc1cc(-c2cc(-c3ccc(N4CCNCC4)cc3)cnc2C)cc(OC)c1OC`, “inactive”; under `OCC(CO)(CO)NCC(O)Cn1c2ccc(Cl)cc2c2cc(Cl)ccc21` (stereo not given), “inactive”. With `COc1c(N2CC3CCCNC3C2)c(F)cc2c(=O)c(C(=O)O)cn(C3CC3)c12` (stereo not given), the Potency entry was “inactive”. As for `CC1CCN(c2cc(NC(=O)c3ccccc3)ncn2)CC1`, the entry is “inactive”; as for `Cc1cc(CN)cc(C)c1NC(=O)c1ccc(-c2cc(Cl)ccc2Cl)o1`, “inactive”. Regarding `CNCc1ccc(C)c(NC(=O)c2ccc(Nc3nc(-c4ccccc4)c4ccccc4n3)cc2)c1`, the Potency result was “inactive”. As to `C=C(C)C(=O)O[C@H]1[C@H]2C(=C)C(=O)O[C@@H]2C[C@@H](C)/C=C\C(=O)[C@](C)(O)[C@@H]1OC(C)=O`, the Potency entry is “inactive”. Under `CCN1CCC[C@@H]1CNC(=O)c1ccc2c(c1)NC(=O)/C(=C/c1ccccc1F)S2` stands “inactive”; under `O=C(c1ccc(F)c(F)c1Nc1ccc(I)cc1F)N1CC(O)([C@@H]2CCCCN2)C1`, “inactive”. Consider `COc1cc(N2CCN(C)CC2)ccc1Nc1nccc(-c2cn(C)c3cnccc23)n1`, for which the Potency entry was “inactive”. As for `c1ccc(-c2cnc(Nc3ccc(OCCN4CCCC4)cc3)s2)cc1`, the entry is “inactive”; as for `O=C(C1=CCN2c3c(cccc31)OC[C@H]2CN1CCOCC1)c1cccc2ccccc12`, “inactive”; as for `N#C[C@@H]1C[C@@H]2C[C@@H]2N1C(=O)[C@@H](N)C12CC3CC(CC(O)(C3)C1)C2`, “inactive”. Under `Cc1ccn(-c2cc(Cl)ccc2[C@@H](Oc2cc(-c3ccc(C[C@H](N)C(=O)O)cc3)nc(N)n2)C(F)(F)F)n1` stands “inactive”. Under `Nc1ncnc2c1ncn2[C@@H]1O[C@H](CO)C[C@H]1O` stands “inactive”; under `C=C(C)C(=O)O[C@H]1[C@H]2C(=C)C(=O)O[C@@H]2C[C@@H](C)[C@@H]2O[C@@H]2C(=O)[C@](C)(O)[C@@H]1OC(C)=O`, “inactive”; under `C[N+]1(C)[C@@H]2CC[C@H]1CC(OC(=O)C(O)c1ccccc1)C2` (stereo not given in full), “inactive”. Consider `CC[C@H](CO)Nc1nc(Nc2cccc(-c3ccccn3)c2)c2ncn(C(C)C)c2n1`, for which the Potency entry was “inactive”.

Take `CC(C)COc1ccc(CNC(=O)N(Cc2ccc(F)cc2)C2CCN(C)CC2)cc1`: the Potency entry is “inactive”. As for `C=C(C)C(=O)OC1[C@@H]2C(=C)C(=O)O[C@@H]2C[C@@H](C)[C@@H]2C=CC(=O)[C@@]12C` (stereo not given in full), the entry is “inactive”. As for `COCCNCc1ccc(-c2cc3nccc(Oc4ccc(NC(=S)NC(=O)Cc5ccc(F)cc5)cc4F)c3s2)nc1`, the entry is “inactive”. As for `COCCOCCOc1ccc(C2=N[C@@](C)(C(=O)O)CS2)c(O)c1`, the entry is “inactive”; as for `Cc1c(C(=O)NCCCO)cnn1-c1nc(-c2cccc(C(F)(F)F)c2)cs1`, “inactive”.

With `CCOc1ccc(-c2nc(-c3cccc4c3CCC4NCCO)no2)cc1OCC` (stereo not given), the Potency entry was “inactive”. Turning to `CNc1nc(-c2ccc3c(N)n[nH]c3c2)cc(N2CC(C(=O)NC3CCCCC3)CCC2C)n1` (stereo not given), the Potency result was “inactive”. As for `CC/C(=C(\c1ccc(O)cc1)c1ccc(OCCNC)cc1)c1ccccc1`, the entry is “inactive”.

(Values after PubChem BioAssay (NCATS).)
